M1 agonist = activates the M1 muscarinic receptor | AID 626 | 3% of 64,000 active | CHO-M1 cells, Fluo-4 calcium fluorescence, agonist mode; hits give high values | B-score at 10 µM;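 active = fluorescence rise, raw or as B-score row- and column-corrected plate score, outside the 99.7% band of its plate's samples, either direction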
BAP1 inh = blocks human BAP1 ubiquitin-AMC hydrolysis; recombinant BAP1, Ub-AMC hydrolysis fluorescence kinetic; hits give low values; calls only at 20 µM; 0.48% of 72,000 active; AID 436;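 active = activity remaining at or below 50% of control, provided the compound also passes the data quality filters; inactive = the rest, including low values that fail the filters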;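 note: 100% = DMSO wells rate and 0% = substrate alone blank rate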
M1 antag = antagonists of rat M1 muscarinic receptor; P08482; CHO-M1 cells, Fluo-4 calcium, ACh EC80 antagonist mode; hits give low values; B-score at 10 µM; 3.4% of 64,000 active;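 active = calcium fluorescence response, raw or row-and-column corrected B-score, differing from the plate sample mean either way at a set confidence level, mostly lower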
Fluor 339 460 = intrinsic fluorescence of library compounds, ex339/em460 – biochemical, MLSMR library, data from DPM-DC assay, artefact control, profiling panel. compound autofluorescence, ex339/em460 nm, NADH buffer; hits give high values; 1 = no-compound wells, NADH background. fluorescence fold increase at 10 µM. 5.5% of 65,000 active;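 active = at 10 µM, mean starting fluorescence two-fold or more over control wells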;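 note: signal is the first read of a kinetic run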
A340 absorber = absorbance at 340 nm | compound absorbance at 340 nm, fold over control | fold change at 10 µM | 65,000 tested, under 10 active | AID 708;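 active = at 10 µM dose, initial 340 nm absorbance at least 2 fold that of control wells; inactive = change under 2 fold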;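 note: initial absorbance extrapolated from kinetic A340 decline of NADH oxidation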
WNV protease inh = WNV NS2B-NS3 proteinase inhibition; P06935; WNV NS2B-NS3 protease, fluorogenic substrate Ex360/Em465; hits give low values; z-score (concentration not given with the values); 0.18% of 65,000 active; AID 577; in the data active = z-score below about -3
Target sequence (P06935 1371-1501 limits assumed): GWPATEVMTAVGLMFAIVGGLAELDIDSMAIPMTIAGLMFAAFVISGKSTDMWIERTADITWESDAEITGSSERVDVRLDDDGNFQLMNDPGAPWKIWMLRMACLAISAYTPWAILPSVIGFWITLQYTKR
Target sequence (P06935 1502-1679 limits assumed): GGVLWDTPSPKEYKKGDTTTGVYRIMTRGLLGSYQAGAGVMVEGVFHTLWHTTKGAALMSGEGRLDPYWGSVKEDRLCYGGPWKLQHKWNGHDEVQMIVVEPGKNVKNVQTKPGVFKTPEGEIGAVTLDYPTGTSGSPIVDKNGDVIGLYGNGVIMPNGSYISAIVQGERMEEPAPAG
Numbers without * were called inactive; i = inactive; / = not tested or not shown; + = active, no number. Rows were chosen to be rich in hits. Some 9.7% of all compounds tested hit in one or more screens of this group.

SMILES	M1 agonist	BAP1 inh	M1 antag	Fluor 339 460	A340 absorber	WNV protease inh
N#CCSc1nc2ccc(N3CCCCC3)cc2c(=O)n1Cc1ccccc1	-0.0887	i	-0.345	2.98*	1.07	-0.86
CCCCCCCCCCCCC/C=C/C(O)C(N)CO (stereo not given)	/	+	/	/	/	/
C=CCN1C(=O)C(C(c2cccc([N+](=O)[O-])c2)C2C(=O)NC(=S)N(CC=C)C2=O)C(=O)NC1=S (stereo not given)	/	i	/	/	/	/
COCCCNC(=O)c1ccccc1NS(C)(=O)=O	-0.538	i	0.214	3.35*	1.08	0.48
CC(C)(C)C1CCC(OCC(O)CN2CCC(CN3C(=O)c4cccc5cccc(c45)C3=O)CC2)CC1 (stereo not given)	/	i	/	/	/	/
CCOC(=O)c1sc(=NC(=O)c2cccc(OC)c2)n(C)c1C	0.00327	i	-0.24	1.36	1.02	-1.34
COc1cc(C2Nc3ccccc3C(=O)N2c2ccccc2OC)ccc1O (stereo not given)	0.218	i	0.683	5.1*	1.01	1.05
COC(=O)CNC(=O)c1c(-c2ccccc2Cl)noc1C	-0.139	i	0.282	1.19	1.02	-1.15
CCCOc1cccc(C(=O)Nc2ccc(NC(=O)c3ccc(Br)cc3)cc2)c1	/	i	/	/	/	/
CCCCn1c(SCC(=O)NCc2ccccc2)nc2ccc(N3CCOCC3)cc2c1=O	-0.984	i	-0.133	2.23*	1	-0.3
CCOC(=O)c1c(NC(=O)c2ccc(F)cc2)sc(C)c1C	/	i	/	/	/	/
[N-]=[N+]=CC(=O)c1ccnc(C(=O)C=[N+]=[N-])c1	-0.377	i	1.63*	1.1	1.07	-1.19
Cc1cc(C(=O)NCc2cc(C)n(C)n2)sc1-c1ccccc1	2.97*	i	-1.06	1.5	1.06	1.01
O=C(Nc1cc2nn(-c3ccccc3)nc2cc1Cl)c1ccco1	0.966	/	0.45	3.83*	1.2	-0.21
CCc1cc2c(=O)c(-c3cscn3)coc2c(CN(C)C)c1O	-0.158	i	-0.903	2.33*	1.11	-0.91
COc1ccc(OC)c(C(=O)c2oc3ccccc3c2NC(C)=O)c1	0.816	i	1.22	1.03	1.16	0.72
COc1ccc(N(C)C(=O)CCC(=O)Nc2ccc3nc(N4CCOCC4)cc(C)c3c2)c(OC)c1	0.744	/	0.116	4.85*	1.04	0.89
O=C(NCc1ccccc1)N(Cc1cc2cc3c(cc2[nH]c1=O)OCCO3)CC1CCCO1 (stereo not given)	0.751	/	-0.315	3.66*	1.12	-1.41
COC(=O)CC(=O)CSc1nc2c(cc1C#N)CCCCC2	-1.67	i	-0.307	3.87*	1.07	-0.3
COc1cc(NC(=O)c2ccc3c(c2)OCO3)c2ncccc2c1	0.466	i	-0.521	2.98*	1.07	-0.43
Cn1c(NCCCO)nc2c(c1=O)C1(CCCCC1)Cc1ccccc1-2	0.403	/	0.0714	3.84*	1.1	0.25
CCC(=O)Nc1nonc1-c1nc2ccccc2n1Cc1ccc(Cl)c(Cl)c1	0.162	i	-0.0316	2.22*	1.04	-0.32
CC1(C)CC(=O)c2cc(OCC(=O)O)ccc2O1	0.00852	i	-0.095	4.85*	1.03	0.83
COc1cc2c(cc1OC)-c1cc(OCCN3CCOCC3)nc(=O)n1CC2	-0.465	/	-0.3	3.86*	1.12	0.89
c1ccc(-c2noc(-c3cccnc3)n2)cc1	-0.457	/	-0.025	1.11	1.03	0.2
SMILES	M1 agonist	BAP1 inh	M1 antag	Fluor 339 460	A340 absorber	WNV protease inh
CC(NC(=O)Nc1ccccc1O)(C(F)(F)F)C(F)(F)F	-0.948	i	-0.322	2.58*	1.02	0.33
CCN1CCN(c2cc(C)c3cc(NC(=O)c4cnccn4)ccc3n2)CC1	2.08	i	-1.92	1.04	1.16	0.21
Cc1nnc(N2C(=O)C(O)=C(C(=O)c3ccco3)C2c2ccc(F)cc2)s1 (stereo not given)	17.8*	i	-0.283	1.11	1.01	1.14
COc1ccccc1N1CCN(C(=O)CCNS(=O)(=O)c2ccc3c(c2)CCC(=O)N3)CC1	0.122	i	0.131	1.05	0.98	-0.88
CCNc1cc2n(c(=O)n1)CCc1cc(OC)c(OC)cc1-2	0.857	/	0.824	2.69*	1.17	0.99
CCOC(=O)C1CCCN(c2c(NCCN(C)Cc3ccccc3)c(=O)c2=O)C1 (stereo not given)	-0.586	i	-0.54	1.03	1.05	0.99
O=C(CC1Nc2ccccc2NC1=O)c1ccccc1 (stereo not given)	3.91*	i	-0.761	1.11	1	-0.07
COC(=O)c1sc2ccccc2c1NC(=O)c1ccc(S(=O)(=O)N2CC(C)OC(C)C2)cc1 (stereo not given)	/	i	/	/	/	/
O=c1oc2ccc(Br)cc2cc1-c1nc2sc3c(c2c(=O)[nH]1)CCCC3	/	i	/	/	/	/
CCCCc1cc(=O)oc2c(CN(C)C)c(O)ccc12	0.404	i	-0.682	3.59*	1.11	8.7
O=C(O)CCc1nc2ccccc2n(CCc2ccccc2)c1=O	1.36	i	0.802	2.33*	1.05	-1.8
COc1ccc(CCNC(=O)CC2Nc3ccccc3NC2=O)cc1OC (stereo not given)	-0.28	i	-0.204	1.36	1.04	-1.07
c1ccc(N2CCN(c3ncnc4scc(-c5cccs5)c34)CC2)cc1	-0.19	i	-0.712	1.12	1.06	0.95
O=S(=O)(c1ccc2c(c1)OCCCO2)N1CCNCC1	-1.53	i	-0.421	1.1	1.02	0.68
COc1cc(-c2nc(-c3ccc(NC(=O)c4ccc5c(c4)OCO5)cc3)no2)cc(OC)c1OC	-0.219	/	0.18	2.14*	1.11	0.42
O=c1c(-c2ccc(Br)cc2)coc2c(CN3CCOCC3)c(O)ccc12	-0.626	/	-0.175	2.97*	1.06	-0.22
CCC(=O)Nc1ccc2nc(SCc3c(C)cc(C)c(C(C)=O)c3C)sc2c1	/	i	/	/	/	/
CCOC(=O)c1[nH]c2ccc(OC)cc2c1NC(=O)C(C)N1CCSCC1 (stereo not given)	/	/	/	3.84*	1.06	-1.74
N#Cc1nc(-c2ccc(OCc3ccc(Cl)cc3)cc2)oc1N1CCC(C(N)=O)CC1	0.987	/	0.389	1.76	1.09	-0.45
CCOC(=O)C1CCCN(CC(=O)Nc2c(C(=O)OC)[nH]c3ccc(C)cc23)C1 (stereo not given)	0.225	i	0.00409	2.6*	1.05	0.8
COc1ccc(CCNC(=O)Cn2nnc(-c3ccc(N4CCOCC4)cc3)n2)cc1OC	0.209	i	-0.412	1.05	1.01	-0.4
CCOCCCn1c(=N)c(C(=O)Nc2cc(C)on2)cc2c(=O)n3ccccc3nc21	5.91*	/	-0.179	2.13*	1.01	0.12
O=[N+]([O-])c1ccc(C2CC(c3ccc(Br)cc3)=Nc3ccccc3N2)cc1 (stereo not given)	/	i	/	/	/	/
CCOc1cc(S(=O)(=O)NCCc2cccc(C)c2)c(OCC)cc1-n1cnnn1	0.686	i	-0.0655	3.66*	1	-0.47
COc1ccccc1N=c1oc2ccccc2cc1C(=O)Nc1cccc(C(F)(F)F)c1	/	i	/	/	/	/
COc1ccccc1-n1c(=O)[nH]c2c(C(N)=O)nc(C3CCCCC3)nc21	0.236	i	0.79	1.77	1.04	-0.05
CCOc1cc2c(c([N+](=O)[O-])c1)NC(c1ccc([N+](=O)[O-])cc1)C1CC=CC21 (stereo not given)	/	i	/	/	/	/

Assay outcomes from PubChem.
